# From PubChem BioAssay AID488969 (Vanderbilt High Throughput Screening Facility, 2010)
# Over roughly 110,000 compounds, “z-score” has its median near -0.1; the highest 2% begin near 2. This excerpt belongs to a sample that is enriched for the highest values. Activity calls are given as the source filed them.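 Rule for the calls: active = z-score in the third read window above 3 or below -3; inactive = the rest.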
# Biological target: Metabotropic glutamate receptor 8 (Rattus norvegicus) (UniProt P70579)
# Test: mGluR8 Gi/Go-coupled signaling modulation – cell-based, rat, thallium flux, HTS, primary screen (AID 488969)
# Conditions: HEK293 rat mGluR8, GIRK (G protein-gated inwardly rectifying potassium channel) thallium flux, FluoZin2; at 10 µM; stronger effect = higher value; submaximal glutamate (EC20) added with thallium
# Sequence of Metabotropic glutamate receptor 8 (Rattus norvegicus) (P70579 whole entry, looked up): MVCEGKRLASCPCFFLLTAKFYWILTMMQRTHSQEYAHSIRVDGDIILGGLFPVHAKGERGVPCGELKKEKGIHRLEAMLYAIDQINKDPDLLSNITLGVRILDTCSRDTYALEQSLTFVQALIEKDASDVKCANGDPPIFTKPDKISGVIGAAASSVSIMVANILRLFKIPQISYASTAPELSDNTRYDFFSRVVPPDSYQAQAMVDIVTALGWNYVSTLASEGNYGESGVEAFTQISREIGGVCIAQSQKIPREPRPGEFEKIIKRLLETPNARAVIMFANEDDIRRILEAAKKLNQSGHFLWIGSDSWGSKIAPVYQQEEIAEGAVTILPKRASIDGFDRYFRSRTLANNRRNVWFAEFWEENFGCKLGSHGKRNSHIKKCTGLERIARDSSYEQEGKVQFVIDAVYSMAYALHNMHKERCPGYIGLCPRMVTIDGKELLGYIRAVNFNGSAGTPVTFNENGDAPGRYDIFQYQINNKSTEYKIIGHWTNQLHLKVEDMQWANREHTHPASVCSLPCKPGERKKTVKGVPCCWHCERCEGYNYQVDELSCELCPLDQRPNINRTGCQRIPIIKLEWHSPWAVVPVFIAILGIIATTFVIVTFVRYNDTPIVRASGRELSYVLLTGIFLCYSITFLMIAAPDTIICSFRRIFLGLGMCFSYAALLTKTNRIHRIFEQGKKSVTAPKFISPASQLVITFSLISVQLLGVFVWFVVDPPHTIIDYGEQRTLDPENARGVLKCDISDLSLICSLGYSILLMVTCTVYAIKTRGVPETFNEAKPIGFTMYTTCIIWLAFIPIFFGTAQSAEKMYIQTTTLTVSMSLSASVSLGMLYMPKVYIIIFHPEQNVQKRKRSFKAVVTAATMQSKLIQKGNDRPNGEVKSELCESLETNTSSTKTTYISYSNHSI
row,SMILES,z-score
1,COC(=O)c1cc(NC(=O)c2c(Cl)cnn2C)cc(C(=O)OC)c1,-0.191
2,O=C(Nc1ccc([N+](=O)[O-])cn1)c1cc(-c2cccc(Cl)c2)nc2ccccc12,-0.658
3,Cc1ccc(NC(=O)C2CCCN(S(=O)(=O)c3cnc[nH]3)C2)cc1F (stereo unspecified),-0.00916
4,CN(C)CCN1C(=O)c2oc3ccccc3c(=O)c2C1c1cccc(Br)c1 (stereo unspecified),0.553
5,Cc1nn(-c2ccccc2)c(Cl)c1/C=C1\SC(=S)NC1=O,-0.842
6,CCCn1c(N)c(C(=S)NC(=O)C2CC2)c(=O)n(C)c1=O,0.941
7,Cc1cc(C(=O)CSc2n[nH]c(N)n2)c(C)n1-c1ccc(F)cc1,-0.628
8,Cc1nnc(SCc2nc(N)nc(Nc3ccccc3)n2)s1,-0.209
9,CN(Cc1ccccc1)C(=O)CCn1c(=O)oc2ccccc21,2.02
10,Cc1ccc(-n2[nH]c(C)c(C=Nc3ccc4[nH]c(=O)[nH]c4c3)c2=O)cc1,-0.443
11,CCOC(=O)N1CCC(NC(=O)c2cnn3c2NC(c2ccco2)CC3C(F)(F)F)CC1 (stereo unspecified),4.33 (active)
12,CN(C)/C=N/c1c(C#N)cnn1-c1ncnc2sc(-c3ccccc3)cc12,0.831
13,CCOc1ncccc1C(=O)OCc1nnc(-c2ccccc2)o1,-0.473
14,Cc1nn2c3c(cnc2c1-c1ccccc1)C(=O)CCC3,-0.149
15,Cc1ccccc1C(=O)NNC(=O)CCC(=O)Nc1cccc(Cl)c1C,-0.34
16,COc1ccc(/C=N/NC(=O)c2nc(-c3ccccc3)cc(-c3ccccc3)n2)cc1OC,0.42
17,CNC(=S)N1CCN(c2cccc(OC)c2)CC1,0.273
18,CC(=O)Nc1nnc(-c2ccc3c(c2)CCCC3)o1,0.0154
19,O=C(Cn1cc(C(=O)c2cccs2)c2ccccc21)NC1CCCCC1,-2.37
20,Cn1ccnc1SCC(=O)c1cc2ccccc2o1,0.608
21,O=C(CCCN1C(=O)C2CCCCN2C1=O)N1CCN(c2ccc([N+](=O)[O-])cc2)CC1 (stereo unspecified),0.169
22,CCCC(=O)Nc1ccc(C(=O)Nc2nc(CC(=O)OCC)cs2)cc1,-0.437
23,O=C(CCN1C(=O)COc2ccccc21)N1CCN(c2ccccn2)CC1,0.258
24,Cc1ccccc1CSCC(=O)c1c(N)n(C)c(=O)n(C)c1=O,-0.253
25,CSCCC(NC(=O)c1ccccc1)C(=O)NC1CC1 (stereo unspecified),0.177

row,SMILES,z-score
1,COc1ccc(C(=O)NN2C(=O)C3CCC(C)(C2=O)C3(C)C)cc1 (stereo unspecified),-0.0665
2,O=C1CC(C(=O)Nc2ccc(Br)cc2)C2(CCCC2)O1 (stereo unspecified),2.34
3,Cc1ccsc1/C=N/n1c(-c2ccco2)n[nH]c1=S,0.377
4,Cc1ccc(Cn2c(SCC(=O)Nc3cc(C)on3)nc3ccccc3c2=O)cc1,1.07
5,O=C(NC(=S)N1CCCc2ccccc21)c1ccc(Br)cc1,9.56 (active)
6,Cc1nc(NC(=O)CSc2ccc(-c3nc4ccccc4[nH]3)cn2)sc1C,-0.0534
7,CCSc1nc2ccccc2c(=O)n1OCC(=O)OC,-0.148
8,CCn1c(SCc2nc(-c3ccc(OC)c(OC)c3)no2)nnc1-c1cccs1,-1.5
9,Cc1cc(NC(=O)Nc2ccccc2)n(-c2ccccc2)n1,10.5 (active)
10,NC(=O)SCC(=O)Nc1cccc(Cl)c1,2.86
11,Cc1cccc(NC(=S)NC(=O)CCc2ccccc2)c1C,0.747
12,Cc1nc(NNC(=O)c2ccc(Cl)cc2Cl)cc(-c2ccccc2)n1,0.141
13,COc1cc(N2C(=O)c3ccccc3C2=O)c(Cl)cc1C(=O)OCC(=O)NCc1ccco1,0.165
14,CCOc1ccccc1NC(=O)Nc1cccc(C(C)=O)c1,3.62 (active)
15,Fc1ccc(CNC(=S)Nc2ccc(Cl)cc2)cc1,0.385
16,COc1ccc(N=c2oc3cc(O)ccc3cc2C(=O)NCC2CCCO2)c(OC)c1 (stereo unspecified),-0.403
17,COc1ccc(C(=O)NCc2nnc(SCC(=O)NCc3ccc(F)cc3)o2)cc1,-0.134
18,CCCOc1c(OC)cc(Cl)cc1C1NC(=O)NC(C)=C1C(=O)NCc1ccccc1 (stereo unspecified),-0.431
19,COc1ccccc1N1CCc2c(C)nc3c(OC)cccc3c21,-0.0829
20,CCOC(=O)/C(C#N)=C/NC(=O)NC(C)(C)C,0.141
21,COc1ccc(OCc2nc(N)nc(Nc3ccc(C)cc3)n2)cc1,0.32
22,CCn1cc(C(=O)O)c(=O)c2cc(F)c(N/N=C/c3ccccc3)cc21,-0.559
23,CCCCC(=O)Nc1ccc(NC(=O)C2CC2)cn1,0.324
24,O=C(Cn1cnc2c(nnn2-c2ccc(F)cc2)c1=O)NCc1ccco1,-0.127
25,CN(C)C(C)(C)C#CCCCCC#CC(C)(C)N(C)C,-0.195

row,SMILES,z-score
1,CC(=NCCCN(C)C)C1=C(O)c2ccccc2C1=O,0.45
2,CCc1[nH]nc2c1C(c1ccncc1)C(C#N)=C(N)O2 (stereo unspecified),0.499
3,O=C(Nc1nnc(-c2ccc3c(c2)CCCC3)o1)C1CCCCC1,-0.309
4,CCOC(=O)N1CCN(C(=O)c2cc3cc(Br)ccc3oc2=O)CC1,-0.271
5,Cc1cc(C)nc(Sc2ccc(/C=C(\C#N)C(=O)Nc3ccccc3)o2)n1,-0.125
6,C/C(=N\OCC(=O)Nc1ccc(F)c(F)c1F)c1cc2ccccc2o1,-1.92
7,CCn1c(-c2cc3ccccc3cc2O)n[nH]c1=S,2.62
8,Clc1ccc2c(c1)CCc1cccnc1C2=C1CCNCC1,2.74
9,Cc1ccc(OCC(=O)NC(=S)Nc2cccc(C)n2)cc1,1.99
10,COC(=O)c1sccc1NC(=O)CN(C)NS(=O)(=O)c1ccc(Cl)cc1,-0.811
11,C=CCSc1nc2sc3c(c2c(=O)n1CC=C)CCc1ccccc1-3,-0.139
12,Cc1cc(C)n2nc(SCc3cc(=O)n4ccccc4n3)nc2n1,-0.0377
13,CCCCn1c(SCC(N)=O)nc2c(sc3ccccc32)c1=O,3.23 (active)
14,CCOc1c2ccc(C(=O)NCc3ccc4c(c3)OCO4)cc2nn1CCOC,-0.276
15,CCN(CC)CCCNC(=O)c1cc(-c2ccc(O)cc2)on1,0.686
16,Cc1ccc(C2C(C=Nc3c(C)n(C)n(-c4ccccc4)c3=O)=C(c3ccccc3)Oc3ccccc32)cc1 (stereo unspecified),-0.137
17,CCn1c(COc2ccccc2)nnc1SCc1ccc(C#N)cc1,-0.725
18,CCNc1nnc(-c2ccc(C)cc2)o1,2.74
19,CCOc1ccccc1NC(=O)c1cccc(NC(=O)CC(c2ccccc2)c2ccccc2)c1,-0.177
20,COc1cccc(C(=O)Nc2ccccc2N2CCOCC2)c1,0.0601
21,CCCCCCC(=O)NC(Nc1ccc(S(N)(=O)=O)cc1)C(Cl)(Cl)Cl (stereo unspecified),-0.259
22,CN(C)CCNc1oc(COc2ccc(-c3ccccc3)cc2)nc1C#N,2.06
23,CN(C)S(=O)(=O)c1cccc(NC(=S)N/N=C/C(c2ccccc2)c2ccccc2)c1,0.384
24,CCC1(C)Cc2c(sc3c2c(=O)n(C)c2nnc(SCC(=O)c4ccccc4)n32)CO1 (stereo unspecified),-0.469
25,COc1ccc(C(=O)C(OC(=O)c2ccccc2Cl)c2ccccc2)cc1 (stereo unspecified),-0.172

row,SMILES,z-score
1,Nc1nnc(SCC(=O)c2ccco2)s1,-0.0604
2,CC1(C)NC(=O)N(CC(O)COc2ccc(-c3ccc(C#N)cc3)cc2)C1=O (stereo unspecified),5.36 (active)
3,Cc1[nH]n(-c2ccc(F)cc2)c(=O)c1/C=N/c1sc2c(c1C#N)CCCC2,13 (active)
4,CCc1cccc(NC(=O)CSC2=NS(=O)(=O)c3ccccc32)c1,3.52 (active)
5,COCCCNC(=O)c1cccc(NC(=O)c2ccccc2)c1,-0.13
6,CC1SC(c2ccc(Cl)cc2Cl)NC1=O (stereo unspecified),-0.0303
7,Cc1ccc(-n2[nH]c(C)c(C=Nc3cc(C)ccn3)c2=O)cc1,10.6 (active)
8,N#CC1(Cc2ccccc2)c2ccccc2C=CN1C(=O)c1ccccc1 (stereo unspecified),-0.211
9,Nc1nc(CN2CCN(Cc3ccccc3)CC2)nc(Nc2ccccc2)n1,0.26
10,CCCCn1c(SC(C)C(N)=O)nc2cc(C(=O)OC)ccc2c1=O (stereo unspecified),3 (active)
11,CN(C)S(=O)(=O)c1cc(NC(=O)COC(=O)c2ccc3c(c2)OCO3)ccc1Cl,10.1 (active)
12,CC(C)N(CCn1c(=S)[nH]c2ccccc2c1=O)C(C)C,2.64
13,O=C(NCc1cccs1)c1cnn2cccnc12,0.267
14,CCOC(=O)c1nn(-c2ccc(OCC)cc2)c(C)c1C(C)=O,0.0801
15,CN1C(=O)NC(c2ccccc2)C2=C1CN(CCc1ccccc1)C2=O (stereo unspecified),0.0172
16,COC(=O)C1=C(C)N(C)C(=O)/C1=C\c1ccco1,-0.144
17,COc1cc2c(C(=O)N3CCN(C4CCCCC4)CC3)cn(CC(C)C)c(=O)c2cc1OC,2.68
18,Fc1cccc(Cl)c1CSc1nnc(COc2cccc3cccnc23)o1,-0.675
19,O=C(Nc1nc(-c2ccccc2)c(-c2ccccc2)o1)c1ccc(F)cc1,13.5 (active)
20,CCOC(=O)Cc1csc(NC(=S)NC(=O)c2ccc([N+](=O)[O-])cc2)n1,1.72
21,CC12CN(C(=O)c3ccccc3)C3(C#N)CC1CCC23C (stereo unspecified),0.729
22,C=C(C)C1CC=C(C)/C(=N\NC(=O)CNc2ccccc2OC)C1 (stereo unspecified),0.0831
23,C/C(=N\NC(=O)c1ccc(Cl)c(Cl)c1)c1ccc(Br)s1,1.19
24,CCCc1nc2ccccc2c(=O)n1/N=C/c1c(C)[nH]n(-c2ccc(C)cc2)c1=O,1.38
25,COc1ccc(C(C[N+](=O)[O-])c2c(C)[nH]c3ccccc23)cc1OC (stereo unspecified),-2.31

row,SMILES,z-score
1,COc1cc(CNc2ccc(N3CCCC3)cc2)ccc1OCc1ccccc1F,-0.289
2,COn1c(SC(C)C)nc2ccccc2c1=O,-0.948
3,O=C(NCC(=O)N(Cc1ccco1)C(C(=O)NC1CCCC1)c1cccnc1)c1ccco1 (stereo unspecified),2.19
4,CCCCn1c(=S)[nH]c2c(oc3ccc(Cl)cc32)c1=O,13.1 (active)
5,CCSC(=O)NC12CC3CC(CC(C3)C1)C2,-0.316
6,COc1cc(SC#N)ccc1N=Cc1c(C)[nH]n(-c2cccc3ccccc23)c1=O,-0.32
7,COc1ccc(N2CCN(CCNC(=O)Nc3ccc(Cl)cc3)CC2)cc1,0.451
8,O=C(NNC(=O)[C@@H]1CCCC[C@@H]1C(=O)O)c1cccs1,0.534
9,CN(C)S(=O)(=O)N1CCN(C(=O)N(c2ccccc2)c2ccccc2)CC1,-0.395
10,COc1cccc(CN(C)CC(=O)NC(=O)NCc2ccccc2)c1,0.16
11,O=C(NC(=S)Nc1ccc(N2CCOCC2)cc1)c1ccc2c(c1)OCCO2,0.0862
12,CCOCC(=O)Nc1nc(-c2ccccc2)c(CC)s1,-0.107
13,Cc1cccc(N(CC(=O)Nc2ccc(F)cc2)S(C)(=O)=O)c1,0.171
14,Cc1ccc(NC(=O)C(c2ccccc2)C2CCCC2)cc1 (stereo unspecified),3.36 (active)
15,CC(=O)N(c1nc(CCl)cs1)c1c(C)cc(C)cc1C,1.43
16,CNc1nc(OCC(F)(F)F)nc(N2CCN(C34CC5CC(CC(C5)C3)C4)CC2)n1,0.418
17,O=C(Nc1ccccc1)Nc1nccs1,1.3
18,O=C(NC1CCCCC1)C(c1ccccc1)N(Cc1ccco1)C(=O)Cn1cnc2ccccc21 (stereo unspecified),-1.29
19,O=C(CCn1c(=O)c2ccccc2n(CC(=O)NC2CCCC2)c1=O)NCc1ccco1,-0.258
20,O=C(CSc1nc2ccccc2[nH]1)N/N=C/C=C/c1ccccc1[N+](=O)[O-],-0.487
21,O=C(Cn1c(=O)[nH]c2ccsc2c1=O)NC1CCCCC1,-0.236
